This is an account of results in PubChem BioAssay (NCI).

Holding throughout (test): NCI-60 one-dose screen, 48 h (100 = growth as untreated, 0 = no growth, -100 = all killed)
Conditions in all cases: 10 µM unless noted

For assay [1], the system named is NCI-H23 lung.
For assay [2], the system named is NCI-H226 lung.
For assay [3], the system named is NCI-H322M lung.
For assay [4], the system named is HOP-62 NSCLC.
The test system of assay [5] is NCI-H460 lung.
Assay [6] relates to HOP-92 NSCLC.
Assay [7] relates to NCI-H522 lung.
For assay [8], the system named is A549/ATCC NSCLC.
Assay [9] concerns 786-0 renal.
Assay [10] has as its system COLO 205 colon.

Several values for one entry are separate records, joined by “and”; a condition that tells them apart may be missing. Identical values can stand only once. This is part of a sample that, as a whole, favours compounds with a hit. Of some 83,000 tested, about 20% had one in any assay.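 Interpretation: 100, growth as untreated; towards 0, rising growth inhibition; 0, no net growth; 0 to -100, cell death. Compounds scoring below 10 were considered active.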 A structure can be active in one record and inactive in another. Activity calls are given as the source filed them.

As to `OC1CCC(Oc2cccc3cnc(Nc4ccc5nc[nH]c5c4)nc23)CC1` (stereo not given), the growth in assay [1] was -21.5% (active) and 25.5% (inactive); in assay [2], 9.66% (active) and 31.6% (inactive); in assay [3], 12.2% (inactive) and 50.6% (inactive); in assay [4], -24.5% (active) and 5.23% (active); in assay [5], 4.89% (active) and 25.8% (inactive); in assay [6], 14.2% (inactive) and 40.3% (inactive). The growth in assay [7] was -21.9% (active) and 54% (inactive); in assay [8], -9.62% (active) and 28.9% (inactive); in assay [9], 15.5% (inactive) and 38.8% (inactive); in assay [10], -30.1% (active) and 34.8% (inactive).
Turning to `CN(Cc1ccccc1)Cc1ccccc1`, the growth in [1] was 96.6% (inactive); in assay [2], 94.1% (inactive); in assay [3], 81.3% (inactive); in assay [4] it was 93% (inactive); in assay [5], 110% (inactive); in assay [6] it was 91.8% (inactive). For the same compound, the growth is 97.3% (inactive) in assay [7], 96.7% (inactive) in assay [8], 99.2% (inactive) in assay [9] and 105% (inactive) in [10].
As to `CNc1ccc2nc3ccc(=[N+](C)C)cc-3sc2c1`, the growth was 1.76% (active) and -7.91% (active) in assay [1]; 63% (inactive) and 51.4% (inactive) in [2]; 30.7% (inactive) and 28.1% (inactive) in assay [3]; 7.64% (active) and 7.54% (active) in assay [4]; 9.72% (active) and 11.9% (inactive) in assay [5]; 36.4% (inactive) and -4.83% (active) in assay [6]. The growth in assay [7] is -19.9% (active) and 8.62% (active); in assay [8], 3.27% (active) and 5.26% (active); in assay [9], 37.7% (inactive) and 20.6% (inactive); in assay [10], -22.3% (active) and -30.4% (active).
Take `CC(C)C(=O)Nc1ccc([N+](=O)[O-])c(C(F)(F)F)c1`: the growth was 89.5% (inactive) and 93.9% (inactive) in assay [1]; 72.5% (inactive) and 82.8% (inactive) in assay [2]; 104% (inactive) and 113% (inactive) in assay [3]; 94.9% (inactive) and 84.2% (inactive) in [4]; 83.8% (inactive) and 109% (inactive) in [5]; 53.9% (inactive) and 91.1% (inactive) in [6]. Moreover, the growth is 79.2% (inactive) and 79.1% (inactive) in assay [7]; 81.4% (inactive) and 103% (inactive) in [8]; 96.4% (inactive) and 87.2% (inactive) in assay [9]; 93.5% (inactive) and 117% (inactive) in [10].
In the case of `CN1CCN(Cc2occc(=O)c2O)CCN(C)CCN(Cc2occc(=O)c2O)CC1`, the growth is 94.6% (inactive) and 49.4% (inactive) in assay [1]; 94.7% (inactive) and 70.5% (inactive) in assay [2]; 105% (inactive) and 74.9% (inactive) in assay [3]; 97.1% (inactive) and 58.9% (inactive) in [4]; 105% (inactive) and 6.42% (active) in [5]; 83.8% (inactive) and 68.4% (inactive) in assay [6]. Moreover, the growth in assay [7] is 104% (inactive) and 45.8% (inactive); in assay [8], 93.2% (inactive) and 12.3% (inactive); in assay [9], 93.3% (inactive) and 50% (inactive); in [10] it was 102% (inactive) and 29.7% (inactive).
As for `CN(C)c1ccc(/C=C(\C#N)c2ccccc2)cc1`, the growth in assay [1] is 29.3% (inactive) and 36.4% (inactive) and 44.1% (inactive); in [2] it was 92.4% (inactive) and 60.5% (inactive) and 73% (inactive); in assay [3] it was 64% (inactive) and 57.1% (inactive) and 47.6% (inactive); in assay [4] it was 48.3% (inactive) and 31.4% (inactive) and 36.6% (inactive); in [5], 11.2% (inactive) and 20.8% (inactive) and 12.2% (inactive); in assay [6], 53.9% (inactive) and 39.5% (inactive) and 14% (inactive). Moreover, the growth is -50% (active) and 2.73% (active) and 5.2% (active) in [7]; 24.3% (inactive) and 31.2% (inactive) and 24.9% (inactive) in assay [8]; 44.7% (inactive) and 42.3% (inactive) and 45.6% (inactive) in assay [9]; -2% (active) and -7.08% (active) in assay [10].
Regarding `CC(C)N=c1cc2n(-c3ccc(Cl)cc3)c3ccccc3nc-2cc1Nc1ccc(Cl)cc1`, the growth is -15.1% (active) and -62% (active) and -35.6% (active) in assay [1]; 35.8% (inactive) and 20.1% (inactive) and -21.7% (active) in assay [2]; 26.9% (inactive) and -13.2% (active) and -0.542% (active) in assay [3]; 55.8% (inactive) and 73.1% (inactive) and 42.9% (inactive) in assay [4]; 13.1% (inactive) and 13.2% (inactive) and -4.66% (active) in [5]; -2.5% (active) and -0.497% (active) in [6]. Further, the growth in assay [7] was 9.58% (active) and -31.8% (active); in assay [8], 20.2% (inactive) and 43.3% (inactive) and 16.1% (inactive); in [9], 24.7% (inactive) and 9.68% (active) and -18.8% (active); in assay [10], -7.57% (active) and -28.7% (active).
